Assays:
Test in all cases: log2 ratio of Biotin-Ahx-Ub-VS probe labelling (fragment/DMSO); higher = less target engagement (more negative = stronger competition), active = hit call of the paper (q ≤ 0.05, log2 ratio ≤ -1)
Settings in all cases: compound concentration: 200 uM; treatment time: 3 h
OTUD6B = biological target: T1, OTUD6B (UniProt Q8N6M0)
T1 sequence (whole entry): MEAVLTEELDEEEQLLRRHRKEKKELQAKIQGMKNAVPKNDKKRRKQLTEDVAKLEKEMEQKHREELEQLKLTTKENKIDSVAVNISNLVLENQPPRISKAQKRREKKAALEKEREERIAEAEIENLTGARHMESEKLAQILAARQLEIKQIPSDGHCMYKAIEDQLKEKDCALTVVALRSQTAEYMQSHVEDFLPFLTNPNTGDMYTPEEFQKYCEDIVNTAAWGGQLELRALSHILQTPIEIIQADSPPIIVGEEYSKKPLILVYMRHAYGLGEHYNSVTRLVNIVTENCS
Procedure, shortened: (§1)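 HEK293T lysate (495 µg per sample, in Tris/CHAPS/IGEPAL buffer with protease inhibitors) was exposed in triplicate for 3 h to fragment at 200 µM or to vehicle, then to Biotin-Ahx-Ub-VS at 0.5 µM final for 1 h. Labelled DUBs were enriched on NeutrAvidin, digested with LysC and trypsin, and analysed by diaPASEF LC-MS/MS. Spectronaut label-free quantities were normalised to the global median, and values are average log2 ratios of fragment over vehicle from an unpaired t-test. Only proteins with ≥2 unique peptides were used.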

OTUD7B = biological target: T2, OTUD7B (UniProt Q6GQQ9)
T2 sequence (whole entry): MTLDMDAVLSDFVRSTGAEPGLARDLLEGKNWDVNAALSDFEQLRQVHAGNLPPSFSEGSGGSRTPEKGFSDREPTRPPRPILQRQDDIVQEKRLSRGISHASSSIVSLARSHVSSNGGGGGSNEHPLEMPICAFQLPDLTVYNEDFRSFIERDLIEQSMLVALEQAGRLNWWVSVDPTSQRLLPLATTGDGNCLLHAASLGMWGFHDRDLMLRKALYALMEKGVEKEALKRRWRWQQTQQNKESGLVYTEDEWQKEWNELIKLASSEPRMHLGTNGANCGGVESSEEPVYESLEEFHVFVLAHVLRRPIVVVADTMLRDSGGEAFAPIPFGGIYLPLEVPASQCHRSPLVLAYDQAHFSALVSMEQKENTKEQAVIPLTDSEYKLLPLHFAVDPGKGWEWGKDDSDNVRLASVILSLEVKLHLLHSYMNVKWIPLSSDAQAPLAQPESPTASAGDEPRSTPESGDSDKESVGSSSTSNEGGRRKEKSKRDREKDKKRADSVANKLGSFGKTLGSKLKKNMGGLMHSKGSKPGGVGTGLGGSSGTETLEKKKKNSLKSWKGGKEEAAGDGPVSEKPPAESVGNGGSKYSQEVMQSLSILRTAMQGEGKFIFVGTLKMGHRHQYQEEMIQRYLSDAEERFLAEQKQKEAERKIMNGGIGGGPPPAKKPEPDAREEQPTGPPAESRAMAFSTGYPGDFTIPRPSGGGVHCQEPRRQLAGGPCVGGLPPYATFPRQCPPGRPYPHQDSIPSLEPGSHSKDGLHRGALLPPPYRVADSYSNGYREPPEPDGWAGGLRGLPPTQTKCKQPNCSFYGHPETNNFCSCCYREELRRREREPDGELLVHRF
Procedure, shortened: as §1

PRPF8 = PRPF8 (UniProt Q6P2Q9)
Procedure, shortened: as §1

PSMD7 = biological target: T3, PSMD7 (UniProt P51665)
T3 sequence (whole entry): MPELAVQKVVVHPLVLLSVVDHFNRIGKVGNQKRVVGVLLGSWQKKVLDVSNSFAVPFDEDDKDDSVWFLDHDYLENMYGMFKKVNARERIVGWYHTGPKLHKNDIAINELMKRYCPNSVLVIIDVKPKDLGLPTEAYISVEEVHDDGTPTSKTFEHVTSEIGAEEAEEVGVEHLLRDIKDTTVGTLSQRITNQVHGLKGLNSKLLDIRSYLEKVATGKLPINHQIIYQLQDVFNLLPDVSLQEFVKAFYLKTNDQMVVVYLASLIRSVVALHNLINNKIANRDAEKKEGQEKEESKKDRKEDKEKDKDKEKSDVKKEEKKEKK
Procedure, shortened: as §1

UCHL1 = UCHL1 (UniProt P09936)
Procedure, shortened: as §1

UCHL3 = biological target: T4, UCHL3 (UniProt P15374)
T4 sequence (whole entry): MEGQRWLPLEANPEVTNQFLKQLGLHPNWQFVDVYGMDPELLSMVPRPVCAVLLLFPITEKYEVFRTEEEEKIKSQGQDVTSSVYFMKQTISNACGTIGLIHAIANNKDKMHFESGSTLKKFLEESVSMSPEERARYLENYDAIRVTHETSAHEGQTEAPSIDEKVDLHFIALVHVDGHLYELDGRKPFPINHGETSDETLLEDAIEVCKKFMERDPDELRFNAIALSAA
Procedure, shortened: as §1

UCHL5 = biological target: T5, UCHL5 (UniProt Q9Y5K5)
T5 sequence (whole entry): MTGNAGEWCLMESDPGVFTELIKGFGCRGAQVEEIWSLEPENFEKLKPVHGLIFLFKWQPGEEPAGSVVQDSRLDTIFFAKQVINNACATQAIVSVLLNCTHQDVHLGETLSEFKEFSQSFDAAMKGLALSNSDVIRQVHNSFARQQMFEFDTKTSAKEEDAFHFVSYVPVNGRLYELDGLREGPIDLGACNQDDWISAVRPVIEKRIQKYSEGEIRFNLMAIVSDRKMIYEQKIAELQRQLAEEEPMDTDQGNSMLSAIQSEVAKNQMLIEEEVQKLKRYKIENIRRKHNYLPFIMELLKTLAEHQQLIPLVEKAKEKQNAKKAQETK
Procedure, shortened: as §1

USP10 = USP10 (UniProt Q14694)
Procedure, shortened: as §1

USP15 = biological target: T6, USP15 (UniProt Q9Y4E8)
T6 sequence (whole entry): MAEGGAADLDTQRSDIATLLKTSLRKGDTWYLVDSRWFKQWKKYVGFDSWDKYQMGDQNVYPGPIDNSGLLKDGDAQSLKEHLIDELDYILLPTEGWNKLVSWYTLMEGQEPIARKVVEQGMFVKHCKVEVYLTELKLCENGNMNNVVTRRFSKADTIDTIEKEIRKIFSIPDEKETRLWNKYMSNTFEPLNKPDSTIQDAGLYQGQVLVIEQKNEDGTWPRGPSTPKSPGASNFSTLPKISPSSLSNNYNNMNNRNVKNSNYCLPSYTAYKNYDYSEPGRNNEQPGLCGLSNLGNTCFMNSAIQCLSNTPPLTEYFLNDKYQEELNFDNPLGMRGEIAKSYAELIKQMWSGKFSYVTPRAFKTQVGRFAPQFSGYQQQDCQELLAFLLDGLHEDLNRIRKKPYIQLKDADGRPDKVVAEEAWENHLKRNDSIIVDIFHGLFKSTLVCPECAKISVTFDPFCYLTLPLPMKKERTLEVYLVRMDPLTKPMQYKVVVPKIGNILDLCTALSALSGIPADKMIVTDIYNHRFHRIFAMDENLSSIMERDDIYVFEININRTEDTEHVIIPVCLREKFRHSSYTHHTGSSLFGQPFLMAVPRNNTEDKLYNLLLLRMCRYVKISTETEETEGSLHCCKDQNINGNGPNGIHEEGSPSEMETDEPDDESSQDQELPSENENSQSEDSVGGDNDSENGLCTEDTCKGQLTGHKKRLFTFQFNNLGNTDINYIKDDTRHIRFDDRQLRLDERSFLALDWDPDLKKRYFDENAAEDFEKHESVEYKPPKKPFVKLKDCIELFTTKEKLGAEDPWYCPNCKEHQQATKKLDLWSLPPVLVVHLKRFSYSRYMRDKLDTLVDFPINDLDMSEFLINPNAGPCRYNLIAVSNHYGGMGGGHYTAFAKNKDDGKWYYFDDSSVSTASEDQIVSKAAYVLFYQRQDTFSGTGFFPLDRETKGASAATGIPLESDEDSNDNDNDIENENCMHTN
Procedure, shortened: as §1

USP16 = USP16 (UniProt Q9Y5T5)
Procedure, shortened: as §1

Measured: log2 ratio of Biotin-Ahx-Ub-VS probe labelling

Chain of UCHL1 (P09936 whole entry, looked up): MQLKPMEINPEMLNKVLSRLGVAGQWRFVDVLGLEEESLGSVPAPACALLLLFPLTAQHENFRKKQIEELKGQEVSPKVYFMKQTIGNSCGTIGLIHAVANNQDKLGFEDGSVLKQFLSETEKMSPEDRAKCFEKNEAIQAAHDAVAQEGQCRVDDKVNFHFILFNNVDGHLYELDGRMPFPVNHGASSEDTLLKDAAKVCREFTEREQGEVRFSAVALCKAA
Chain of USP16 (Q9Y5T5 whole entry, looked up): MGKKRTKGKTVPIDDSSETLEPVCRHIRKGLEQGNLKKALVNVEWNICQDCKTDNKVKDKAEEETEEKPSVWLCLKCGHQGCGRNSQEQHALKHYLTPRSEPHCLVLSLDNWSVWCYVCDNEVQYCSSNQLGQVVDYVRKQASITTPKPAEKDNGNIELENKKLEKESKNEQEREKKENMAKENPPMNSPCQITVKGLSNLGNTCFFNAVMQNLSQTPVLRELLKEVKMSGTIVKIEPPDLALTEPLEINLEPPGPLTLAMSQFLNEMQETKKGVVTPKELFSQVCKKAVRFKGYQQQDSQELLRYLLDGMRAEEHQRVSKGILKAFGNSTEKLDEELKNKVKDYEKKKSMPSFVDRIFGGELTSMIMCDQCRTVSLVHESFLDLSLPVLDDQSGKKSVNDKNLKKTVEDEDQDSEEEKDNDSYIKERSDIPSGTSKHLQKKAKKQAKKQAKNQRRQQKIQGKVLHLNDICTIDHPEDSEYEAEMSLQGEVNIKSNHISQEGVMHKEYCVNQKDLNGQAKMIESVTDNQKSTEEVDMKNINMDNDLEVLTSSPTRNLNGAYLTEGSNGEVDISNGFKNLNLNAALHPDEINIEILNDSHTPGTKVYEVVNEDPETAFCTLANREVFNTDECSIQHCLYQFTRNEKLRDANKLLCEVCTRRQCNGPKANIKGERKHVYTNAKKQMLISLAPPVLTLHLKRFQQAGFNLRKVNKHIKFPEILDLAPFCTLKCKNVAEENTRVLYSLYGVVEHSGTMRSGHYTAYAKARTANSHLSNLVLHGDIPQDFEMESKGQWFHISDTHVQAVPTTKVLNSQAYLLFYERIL
Chain of USP10 (Q14694 whole entry): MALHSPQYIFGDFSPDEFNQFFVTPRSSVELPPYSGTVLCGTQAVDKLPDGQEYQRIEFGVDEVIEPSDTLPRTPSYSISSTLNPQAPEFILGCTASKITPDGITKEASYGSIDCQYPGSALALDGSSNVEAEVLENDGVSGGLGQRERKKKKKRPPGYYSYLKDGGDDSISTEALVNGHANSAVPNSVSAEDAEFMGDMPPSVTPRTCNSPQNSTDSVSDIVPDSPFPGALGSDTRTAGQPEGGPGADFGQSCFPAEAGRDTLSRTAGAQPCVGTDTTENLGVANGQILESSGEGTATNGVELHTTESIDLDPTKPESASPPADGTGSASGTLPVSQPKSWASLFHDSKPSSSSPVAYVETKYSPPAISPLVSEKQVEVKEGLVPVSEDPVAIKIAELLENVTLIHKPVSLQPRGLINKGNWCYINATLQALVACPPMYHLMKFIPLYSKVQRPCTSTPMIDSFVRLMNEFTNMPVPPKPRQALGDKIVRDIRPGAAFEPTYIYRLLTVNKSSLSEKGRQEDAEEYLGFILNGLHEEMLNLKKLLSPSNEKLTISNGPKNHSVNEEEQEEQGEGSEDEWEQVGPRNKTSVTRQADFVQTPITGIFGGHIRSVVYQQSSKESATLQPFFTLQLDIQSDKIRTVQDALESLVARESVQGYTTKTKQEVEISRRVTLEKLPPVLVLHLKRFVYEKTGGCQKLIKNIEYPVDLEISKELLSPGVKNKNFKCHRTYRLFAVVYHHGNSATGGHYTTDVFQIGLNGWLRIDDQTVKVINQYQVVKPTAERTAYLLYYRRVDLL

Cl.O=C(CCl)NCCN1CCc2ccccc21
inactive: OTUD6B -0.983 | OTUD7B -0.675 | PRPF8 0.014 | PSMD7 -0.0696 | UCHL3 -0.556 | USP10 -0.344 | USP15 -0.991 | USP16 -0.252
active: UCHL1 -2.25 | UCHL5 -1.03
